Sampled rows, rich in hits. Any-hit rate of the full collection: about 2.1%.
Avidin bead fluor = avidin bead compound fluorescence profile. hit rate 0.38% among 220,000. fluorescence (KMESF) at 10 µM. Avidin beads, compound fluorescence 488/530 nm, flow cytometry; stronger effect = higher value; in the data active means fluorescence above about 47
EP2 modulator = modulates human prostaglandin E2 receptor EP2 signaling. P43116. AID 940. induction, % at 25 µM. hit rate 0.83% among 260,000. EP2-expressing cells, cAMP HTRF FRET, PGE2 co-stimulation;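 active means compounds whose cAMP rise, as percent of the full-agonist control response, exceeds 60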;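 further: rat C6 glioma line stably carrying human EP2 under a CMV promoter; the protocol text gives 20 µM as final concentration; 100% = response of wells given 1 µM PGE2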
Target sequence (P43116 whole entry, looked up): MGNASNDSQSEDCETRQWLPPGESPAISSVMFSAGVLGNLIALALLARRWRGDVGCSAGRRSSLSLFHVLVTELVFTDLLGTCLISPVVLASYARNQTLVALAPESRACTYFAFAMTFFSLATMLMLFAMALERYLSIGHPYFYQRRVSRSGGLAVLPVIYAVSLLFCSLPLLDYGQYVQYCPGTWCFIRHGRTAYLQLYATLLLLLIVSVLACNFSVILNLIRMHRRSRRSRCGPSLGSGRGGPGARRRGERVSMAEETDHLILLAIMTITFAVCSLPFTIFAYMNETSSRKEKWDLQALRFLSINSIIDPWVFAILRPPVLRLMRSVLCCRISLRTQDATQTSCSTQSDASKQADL
HMGR II inh = E. faecalis class II HMG-CoA reductase inhibition; purified E. faecalis HMGR, NADPH absorbance 340 nm kinetic; inhibition, % at 10 µM; hit rate 0.41% among 190,000;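 active means inhibition above a set limit, the median over all tested compounds plus 3 SD, cut at about 9.5% in these data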;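 further: enzyme runs in reverse so mevalonate oxidation gives rising NADPH absorbance; 0% = complete reaction with DMSO and 100% = background rate lacking mevalonate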
EP2 antag = inhibitors of human EP2 prostaglandin E2 receptor. P43116. C6 glioma cells expressing human EP2, cAMP TR-FRET; cells stimulated with saturating PGE2. inhibition, % at 25 µM. hit rate 0.52% among 260,000;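 active means percent inhibition above 40 after rounding to a whole number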;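 further: rat C6 glioma host cells with rolipram phosphodiesterase inhibitor present; the protocol text gives 20 µM as final concentration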
GSH bead fluor = GSH bead compound fluorescence profile | hit rate 0.25% among 190,000 | AID 1776 | fluorescence (KMESF) at 10 µM | GSH beads flow cytometry, compound fluorescence 488/530 nm; stronger effect = higher value; in the data active means fluorescence above about 89;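 further: glutathione beads carrying GST-tagged Bcl family fusion proteins plus one bare bead set; values are compound well signal with DMSO vehicle wells as background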
* = called active by the depositor.

Screening Cc1cc(NC(=O)CSc2nnc3c4c(C)c(C)sc4ncn23)no1 returned Avidin bead fluor 111*, EP2 modulator 14, HMGR II inh -3, EP2 antag 12 and GSH bead fluor 29.
Screening CN(C)CCCNC(=O)c1cc(C(=O)C2CCCCC2)c[nH]1 returned Avidin bead fluor 10, EP2 modulator -4, HMGR II inh 17*, EP2 antag 5 and GSH bead fluor 18.
Screening Fc1ccc(-c2csc(N3CCN(C(=S)NCC4CCCO4)CC3)n2)cc1 (stereo unspecified) returned EP2 modulator -73 and EP2 antag 10.
For O=C1CC(Sc2ncccn2)C(=O)N1c1ccccc1 (stereo unspecified) the results were Avidin bead fluor 6, EP2 modulator 11, HMGR II inh -3, EP2 antag 11 and GSH bead fluor 50.
Screening Cc1ccccc1-n1cc(CNCc2c(C(=O)N(C)C)nc3ccc(Cl)cn23)cn1 returned Avidin bead fluor 10, EP2 modulator 2, HMGR II inh 13*, EP2 antag 10 and GSH bead fluor 10.
`Fc1ccccc1NC(=S)N(CCN1CCCCCC1)Cc1cccs1` gave Avidin bead fluor 9, EP2 modulator 60, HMGR II inh -6, EP2 antag 7 and GSH bead fluor 20.
COC(=O)CSc1cc(C(=O)c2nccn2C)c2ccccc2n1 was read as Avidin bead fluor 8, EP2 modulator 38, HMGR II inh 1, EP2 antag 9 and GSH bead fluor 271*.
Screening COc1ccc2[nH]c3c(N4CCN(Cc5ccc6c(c5)OCO6)CC4)ncnc3c2c1 returned Avidin bead fluor 6, EP2 modulator -80, HMGR II inh -3, EP2 antag 60* and GSH bead fluor 10.
Cn1c(CN2CCCC2)c(C#N)c2ccccc21 was read as Avidin bead fluor 6, EP2 modulator 22, HMGR II inh 15*, EP2 antag 9 and GSH bead fluor 20.
CC(C)OC(=O)CSc1nc2ccccc2n1CC(=O)N1CCc2ccccc21 was read as EP2 modulator 6 and EP2 antag 15.
`O=C1C=CC(=O)N1CCCCCCN1C(=O)C=CC1=O` gave Avidin bead fluor 14, EP2 modulator -1, HMGR II inh -5, EP2 antag 135* and GSH bead fluor 13.
CCOC(=O)c1ccc(NC(=O)CN2CCN(c3ccc(OC)cc3)CC2)cc1 was read as EP2 modulator -64 and EP2 antag 12.
c1ccc2c(N3CCCCC3)ncnc2c1 was read as Avidin bead fluor 9, EP2 modulator -7, HMGR II inh -6, EP2 antag 9 and GSH bead fluor 57.
Screening O=c1[nH]c2cc3nc(C(F)(F)F)[nH]c3cc2[nH]1 returned EP2 modulator -12 and EP2 antag 8.
For Cc1cc(C)c2nc(N3CCCCC3)c(C#N)cc2c1 the results were EP2 modulator 63* and EP2 antag 7.
For C=CCn1c2cc(C)sc2c2cnn(Cc3ccc(OC)cc3)c(=O)c21 the results were EP2 modulator 9.
O=Nc1c(O)n(Cc2cccc(C(F)(F)F)c2)c2ccccc12 was read as Avidin bead fluor 12, EP2 modulator 64*, HMGR II inh -1, EP2 antag 6 and GSH bead fluor 15.
`CC(=O)NC(Cc1c[nH]c2ccccc12)C(=O)OCC(=O)Nc1cc(C)on1` (stereo unspecified) gave Avidin bead fluor 227*, EP2 modulator 14, HMGR II inh 2, EP2 antag 10 and GSH bead fluor 15.
For COc1ccccc1CC(=O)NC(C)c1nc(-c2cccnc2)n[nH]1 (stereo unspecified) the results were EP2 modulator -21 and EP2 antag 5.
For COc1ccc2c(-c3ccccc3)cc(SC(C)C(N)=O)nc2c1 (stereo unspecified) the results were Avidin bead fluor 5, EP2 modulator 62*, HMGR II inh 0, EP2 antag 12 and GSH bead fluor 22.
Screening COC(=O)c1c(NC(=O)c2cccnc2)sc2c1CCC(C)C2 (stereo unspecified) returned EP2 modulator 42 and EP2 antag 2.

Bioassay records from PubChem.
